Results from PubChem BioAssay.
Values joined by “and” are separate entries in the source; they are usually repeats but may differ in a detail not shown here. Equal entries are not always repeated. More than one record can exist for a structure, and the calls need not agree. Active and inactive are the calls of the source.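 Rule for the calls, unless noted: active = thallium flux through the channel raised or lowered by more than 3 SD from vehicle-only wells, actives on both sides; inactive = the rest.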

Columns and labels:
[1] = system: Hepatitis C virus NS3 helicase; experiment: HCV NS3 helicase inhibitors, primary screen, biochemical, fluorescence polarization, NIH Clinical Collection (AID 743270; call rule not given here); conditions: NS3 helicase binding to Cy5-dT15 DNA, stronger effect = higher value, concentration not given here
[2] = target: Single-stranded DNA-binding protein (Escherichia coli (strain K12)) (UniProt P0AGE0); experiment: E. coli SSB displacement from DNA, counter-screen for HCV NS3 helicase inhibitor project, biochemical, fluorescence polarization, NIH Clinical Collection (AID 743271; in the data active = inhibition above about 28%); conditions: stronger effect = higher value, concentration not given here
[3] = fluorescence interference in NS3h assay format, artefact control for HCV NS3 helicase inhibitor project, biochemical, NIH Clinical Collection (AID 743272; call rule not given here;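 note: HCV NS3 helicase with a Cy5 labelled single stranded DNA probe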); conditions: fluorescence interference counterscreen, stronger effect = lower value
[4] = stimulators of nuclear beta-catenin in C2C12, primary screen, imaging, WNT3A-conditioned medium, mouse C2C12, NPC library (AID 1117326; in the data active = nuclear beta-catenin stimulation mostly above about 4.2%, no sharp cut-off; inactive = mostly below about 10%); conditions: stronger effect = higher value
[5] = stimulators of insulin release from INS-1E, primary screen, cell-based, 5 mM glucose, NPC library (AID 1117329;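 active = compound raises insulin release from rat beta cells at 5 mM glucose, no numeric limit stated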); conditions: rat INS-1E insulin secretion, at 10 µM, stronger effect = higher value
[6] = growth inhibition of GSK3B-pretreated HCT116 cells – cell-based, CellTiter-Glo, 0.2 to 20 µM (AID 1117336;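 active = compounds lowering colon cancer cell viability after pretreatment blocking the GSK3B kinase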); conditions: HCT116 viability after GSK3B inhibitor, at 20 µM, stronger effect = higher value
[7] = inhibition of endothelial tube formation, primary screen, imaging, VEGF stimulated, CD31 staining, tube area, NPC library (AID 1117340;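 active = compound that reduces growth-factor-driven endothelial tube area in a mixed cell culture, no cutoff stated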); conditions: VEGF-stimulated ADSC/ECFC co-culture, at 10 µM, stronger effect = higher value
[8] = glucagon-like peptide 1 release enhancers, primary assay, NCI-H716 cell line, NPC library (AID 1117341;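 active = compound raises GLP1 secretion from the human gut endocrine cells, with no numeric limit stated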); conditions: NCI-H716 cells, at 10 µM, stronger effect = higher value
[9] = HCT116 colon cancer cell growth inhibition, primary screen, CellTiter-Glo luminescence, NPC library (AID 1117342;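 active = compounds that lower survival of HCT116 colon cancer cells in the luminescence readout, no numeric limit stated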); conditions: at 20 µM (top of the series)
[10] = CellTiter-Glo luminescent readout of SW480 viability loss, NPC library primary (AID 1117343;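 active = compounds that lower viability of the colon cancer cells in the luminescence readout, with no numeric limit stated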); conditions: CellTiter-Glo luminescence; at 20 µM (top of the series)
[11] = decreased DLD-1 cellular survival, CellTiter-Glo luminescent readout, NPC compound collection, primary HTS (AID 1117346;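 active = compounds that lower survival of DLD-1 colon cancer cells in the luminescence readout, no cutoff given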); conditions: DLD-1 viability, CellTiter-Glo luminescence; at 20 µM (top of the series)
[12] = target: 6-phosphogluconate dehydrogenase, decarboxylating (Homo sapiens) (UniProt P52209); experiment: 6PGD enzyme inhibitors, primary screen, biochemical, human, recombinant enzyme, NADPH absorbance (AID 1159550;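 active = at least 20% inhibition of 6-phosphogluconate dehydrogenase activity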); conditions: recombinant 6PGD, NADPH absorbance 341 nm; at 10 µM; stronger effect = higher value
[13] = differential killing of epithelial or mesenchymal cells, primary screen, imaging, PC-3E GFP, TEM4-18 mCherry, co-culture (AID 1345086;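 active = compounds killing one labelled cell type while sparing the other, by normalised counts and ratio limits, not self-fluorescent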;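 for all read-outs here: cells exposed to compound for 72 h before imaging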;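 for red/green cell ratio (normalised): normalised mesenchymal count divided by normalised epithelial count so high means epithelial killing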); conditions: imaging cell counts, at 1 µM; for red/green cell ratio (normalised): actives lie on both sides, counts scaled to control wells, 1 = unselective
[14] = survival rescue of mitochondrial mutant cells in low glucose, primary screen, MELAS cybrids, Rieske KO mouse fibroblasts, CellTiter-Glo (AID 1508586;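 active = mean z-score across replicates of 1.96 or higher in either the MELAS or the Rieske mutant cell line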;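 note: z relative to plate mean and SD of compound and empty wells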)
[15] = target: NAD(+) hydrolase SARM1 (Homo sapiens) (UniProt Q6SZW1); experiment: SARM1 TIR NADase inhibitors, cell lysate, NAD-Glo luminescence (AID 1508614;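 active = compound whose remaining NAD level is above about 45 nM, limit read from the data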;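 note: higher remaining NAD means stronger inhibition of SARM1 NADase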); conditions: SAM-TIR HEK293T lysate NADase, at 1 µM, stronger effect = higher value
[16] = target: Mitogen-activated protein kinase 7 (Homo sapiens) (UniProt Q13164); experiment: ERK5 transactivation activators in reporter cells, primary screen, cell-based, HTS (AID 1508626;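 active = luciferase signal above three times the same-plate solvent-only control wells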;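 note: luciferase driven by Gal4-ERK5 fusion binding five Gal4 sites before minimal TATA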); conditions: HeLa Gal4-ERK5 transactivation, 18 h, at 5 µM, stronger effect = higher value
F380Y = experiment: modulators of BK channel variants, profiling panel, selectivity assay, cell-based, U2OS BacMam, thallium flux, beta subunits (AID 1259406); conditions: at 30 µM;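 note: initial slope of Thallos dye fluorescence rise after thallium is added; log ratio against the mean of 0.3% DMSO vehicle wells on the same plate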
F380Y/beta2Delta = experiment: as above; conditions: at 30 µM
[17] = target: Calcium-activated potassium channel subunit alpha-1 (Homo sapiens) + Leucine-rich repeat-containing protein 26 (Homo sapiens) (UniProt Q12791+Q2I0M4); experiment: as above; conditions: F380Y/Slo1WT/gamma1, at 30 µM
[18] = sensitizers of A549 cells to miR-34 induction, primary screen, imaging, A549 dox-inducible miR-34, nuclei and caspase counts (AID 1347080;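 active = compounds whose cell count with miR-34 switched on is under 0.7 times the count with it off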); conditions: A549 miR-34 inducible, Hoechst nuclei count, 48 h
[19] = measured here: epithelial PC-3E GFP cell survival
[20] = measured here: mesenchymal TEM4-18 mCherry cell survival
[21] = MELAS cybrid survival, CellTiter-Glo 48 h, stronger effect = higher value
[22] = Rieske KO mouse fibroblast survival, CellTiter-Glo 72 h
[23] = stronger effect = lower value, cell number ratio, induced over uninduced
[24] = measured here: relative caspase fold change +Dox/-Dox
[25] = measured here: total cells with miR-34 induction, stronger effect = lower value
[26] = measured here: total cells without miR-34 induction

Mitogen-activated protein kinase 7 (Homo sapiens), sequence (Q13164 whole entry, looked up, the tested form may be a part): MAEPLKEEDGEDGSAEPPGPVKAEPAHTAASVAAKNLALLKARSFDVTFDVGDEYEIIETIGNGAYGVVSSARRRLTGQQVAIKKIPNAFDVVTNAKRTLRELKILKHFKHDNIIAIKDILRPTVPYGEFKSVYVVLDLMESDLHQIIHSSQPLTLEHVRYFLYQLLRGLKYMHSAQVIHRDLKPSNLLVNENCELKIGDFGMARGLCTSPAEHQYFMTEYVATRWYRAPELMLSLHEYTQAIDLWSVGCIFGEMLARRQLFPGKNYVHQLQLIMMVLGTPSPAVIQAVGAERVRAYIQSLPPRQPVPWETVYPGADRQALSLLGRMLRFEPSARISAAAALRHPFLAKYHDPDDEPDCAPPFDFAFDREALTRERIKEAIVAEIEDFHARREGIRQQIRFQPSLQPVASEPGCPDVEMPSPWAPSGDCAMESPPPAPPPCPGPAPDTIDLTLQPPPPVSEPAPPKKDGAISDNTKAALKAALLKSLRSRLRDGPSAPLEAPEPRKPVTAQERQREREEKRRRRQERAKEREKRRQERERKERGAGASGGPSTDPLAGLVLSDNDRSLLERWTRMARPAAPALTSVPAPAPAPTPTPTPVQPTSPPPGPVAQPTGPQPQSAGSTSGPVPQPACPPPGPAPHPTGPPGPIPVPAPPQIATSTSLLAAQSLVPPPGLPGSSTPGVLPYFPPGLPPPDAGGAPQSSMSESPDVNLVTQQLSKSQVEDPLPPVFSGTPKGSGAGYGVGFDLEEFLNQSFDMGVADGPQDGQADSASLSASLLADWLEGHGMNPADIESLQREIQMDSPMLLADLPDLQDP
NAD(+) hydrolase SARM1 (Homo sapiens), sequence (Q6SZW1 whole entry, looked up, the tested form may be a part): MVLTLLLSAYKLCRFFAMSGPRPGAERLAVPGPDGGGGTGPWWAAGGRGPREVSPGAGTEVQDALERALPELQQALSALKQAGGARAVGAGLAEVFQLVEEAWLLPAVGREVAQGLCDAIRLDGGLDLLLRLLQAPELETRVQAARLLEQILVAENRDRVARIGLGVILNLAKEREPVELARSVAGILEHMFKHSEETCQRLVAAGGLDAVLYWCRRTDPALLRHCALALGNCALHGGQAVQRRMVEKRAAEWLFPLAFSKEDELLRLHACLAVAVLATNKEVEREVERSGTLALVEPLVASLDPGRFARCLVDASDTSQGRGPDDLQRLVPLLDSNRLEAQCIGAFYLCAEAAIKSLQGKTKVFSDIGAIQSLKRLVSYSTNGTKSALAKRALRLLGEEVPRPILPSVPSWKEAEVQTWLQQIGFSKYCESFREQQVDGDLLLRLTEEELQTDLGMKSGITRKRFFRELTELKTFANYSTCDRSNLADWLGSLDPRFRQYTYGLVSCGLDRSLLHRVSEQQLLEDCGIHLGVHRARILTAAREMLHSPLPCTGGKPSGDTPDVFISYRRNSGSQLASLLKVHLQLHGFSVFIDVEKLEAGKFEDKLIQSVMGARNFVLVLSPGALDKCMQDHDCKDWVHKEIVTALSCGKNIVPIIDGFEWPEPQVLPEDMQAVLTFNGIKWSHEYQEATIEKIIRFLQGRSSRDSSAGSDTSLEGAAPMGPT
6-phosphogluconate dehydrogenase, decarboxylating (Homo sapiens), sequence (P52209 whole entry, looked up): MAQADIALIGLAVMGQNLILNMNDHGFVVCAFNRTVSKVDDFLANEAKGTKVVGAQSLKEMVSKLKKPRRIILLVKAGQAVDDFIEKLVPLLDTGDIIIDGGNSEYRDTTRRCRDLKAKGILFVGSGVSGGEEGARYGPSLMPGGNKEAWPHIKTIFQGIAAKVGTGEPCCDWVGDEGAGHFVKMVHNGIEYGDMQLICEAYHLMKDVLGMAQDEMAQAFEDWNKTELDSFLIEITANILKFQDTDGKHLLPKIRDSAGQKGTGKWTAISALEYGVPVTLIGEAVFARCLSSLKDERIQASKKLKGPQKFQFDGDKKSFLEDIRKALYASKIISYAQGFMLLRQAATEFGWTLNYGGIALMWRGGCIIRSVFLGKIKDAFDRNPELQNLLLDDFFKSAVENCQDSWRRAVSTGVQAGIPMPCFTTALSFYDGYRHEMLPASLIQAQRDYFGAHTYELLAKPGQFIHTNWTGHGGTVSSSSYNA
Calcium-activated potassium channel subunit alpha-1 (Homo sapiens) + Leucine-rich repeat-containing protein 26 (Homo sapiens), sequence (Q2I0M4 whole entry, looked up, one chain of several): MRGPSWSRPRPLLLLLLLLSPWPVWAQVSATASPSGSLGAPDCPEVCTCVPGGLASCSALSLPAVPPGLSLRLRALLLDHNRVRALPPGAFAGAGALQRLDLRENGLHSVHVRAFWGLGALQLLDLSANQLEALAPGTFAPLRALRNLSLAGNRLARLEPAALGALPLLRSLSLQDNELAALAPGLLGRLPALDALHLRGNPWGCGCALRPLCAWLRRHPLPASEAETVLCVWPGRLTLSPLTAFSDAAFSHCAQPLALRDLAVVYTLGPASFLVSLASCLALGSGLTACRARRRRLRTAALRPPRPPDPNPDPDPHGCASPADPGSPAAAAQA

COc1cc2nc(N(C)CCCNC(=O)C3CCCO3)nc(N)c2cc1OC (centres undefined)
1.09: normalised cell number [13, 20]
1.18: normalised cell number [13, 19]
0.382 and 0.0438: z-score [14, 22]
1.8%: nuclear beta-catenin stimulation ([4]; stimulation, at 2 µM)
inactive: inhibition [1] -1.98% | inhibition [2] -3.95% | fluorescence ratio [3] 1.02 | nuclear beta-catenin stimulation ([4]; at 10 µM) 1.8% | insulin secretion stimulation [5] -0.3% | viability decrease [6] -24.4% | tube area decrease [7] -4.5% | GLP1 secretion stimulation [8] 14.6% | inhibition of viability [9] 21.1% | viability decrease (inhibition) [10] 19.4% | viability decrease (inhibition) [11] 0.1% | inhibition [12] 0.608% | red/green cell ratio (normalised) [13] 0.93 | z-score [14, 21] -0.397 and -0.012 | remaining NAD [15] 10 nM | luciferase signal [16] 28 AU | log fold change Tl+ flux (F380Y) 0.0271 | log fold change Tl+ flux (F380Y/beta2Delta) 0.0311 | log fold change Tl+ flux [17] -0.0369

NCc1ccc(S(N)(=O)=O)cc1
11100 and 8530 and 11400: cell count [18, 25]
active: insulin secretion stimulation [5] -0.5%
2.25 and 1.29 and 0.783: fold change [18, 24]
inactive: inhibition [1] -7.73% | inhibition [2] 1.05% | fluorescence ratio [3] 1.01 | nuclear beta-catenin stimulation ([4]; at 10 µM) 0.8% | viability decrease [6] 1.95% | tube area decrease [7] 8.4% | GLP1 secretion stimulation [8] 1.9% | inhibition of viability [9] 7% | viability decrease (inhibition) [10] 14.1% | viability decrease (inhibition) [11] 13.8% | inhibition [12] -1.59% | red/green cell ratio (normalised) [13] 1 | fold change [18, 23] 0.973 and 0.954 and 0.851 | z-score [14, 21] 0.171 | remaining NAD [15] 10 nM | luciferase signal [16] 92 AU | log fold change Tl+ flux (F380Y) 0.0308 | log fold change Tl+ flux (F380Y/beta2Delta) -0.0418 | log fold change Tl+ flux [17] 0.00552
0.2%: nuclear beta-catenin stimulation ([4]; stimulation, at 2 µM)
-0.0568: z-score [14, 22]
11400 and 8940 and 13400: cell count [18, 26]
0.74: normalised cell number [13, 19] | normalised cell number [13, 20]

OCCN1CCN(CCCN2c3ccccc3Sc3ccc(C(F)(F)F)cc32)CC1
6.3%: nuclear beta-catenin stimulation ([4]; stimulation, at 2 µM)
-0.139 and 0.376: z-score [14, 22]
active: viability decrease [6] 118% | tube area decrease [7] 98.9% | inhibition of viability [9] 124% | viability decrease (inhibition) [10] 157% | viability decrease (inhibition) [11] 101% | log fold change Tl+ flux (F380Y) 0.235 | log fold change Tl+ flux (F380Y/beta2Delta) 0.167
0.95: normalised cell number [13, 20]
inactive: inhibition [1] -6.33% | inhibition [2] 5.91% | fluorescence ratio [3] 0.82 | nuclear beta-catenin stimulation ([4]; at 10 µM) 39.2% | insulin secretion stimulation [5] 8.85% | GLP1 secretion stimulation [8] 15.4% | inhibition [12] 10.2% | red/green cell ratio (normalised) [13] 1.23 | z-score [14, 21] -1.28 and 0.571 | remaining NAD [15] 10 nM | luciferase signal [16] 28 AU | log fold change Tl+ flux [17] 0.0357
0.78: normalised cell number [13, 19]

Cc1ncc([N+](=O)[O-])n1CC(C)O (centres undefined)
1.6%: nuclear beta-catenin stimulation ([4]; stimulation, at 2 µM)
1.13: normalised cell number [13, 19]
1.68 and 0.635 and 1.41: fold change [18, 24]
9820 and 10000 and 10600: cell count [18, 26]
0.94: normalised cell number [13, 20]
0.828 and -0.245 and -0.0796: z-score [14, 22]
9430 and 9630 and 9650: cell count [18, 25]
inactive: inhibition [1] 5.15% | inhibition [2] 6.83% | fluorescence ratio [3] 1 | nuclear beta-catenin stimulation ([4]; at 10 µM) 3.5% | insulin secretion stimulation [5] -0.9% | viability decrease [6] -3.45% | tube area decrease [7] -13.6% | GLP1 secretion stimulation [8] 4.1% | inhibition of viability [9] -0.3% | viability decrease (inhibition) [10] 5.3% | viability decrease (inhibition) [11] -0.75% | inhibition [12] -1.51% | red/green cell ratio (normalised) [13] 0.83 | fold change [18, 23] 0.961 and 0.91 | z-score [14, 21] -0.319 and 0.295 and -0.342 | remaining NAD [15] 10 nM | luciferase signal [16] 40 AU | log fold change Tl+ flux (F380Y) -0.058 | log fold change Tl+ flux (F380Y/beta2Delta) -0.00369 | log fold change Tl+ flux [17] -0.0293

O=C1C(CCS(=O)c2ccccc2)C(=O)N(c2ccccc2)N1c1ccccc1 (centres undefined)
0.93: normalised cell number [13, 19]
1.95 and 1.38 and 4.04: fold change [18, 24]
0%: nuclear beta-catenin stimulation ([4]; stimulation, at 2 µM)
1.24: normalised cell number [13, 20]
11300 and 8200 and 12500: cell count [18, 26]
11300 and 8240 and 10300: cell count [18, 25]
0.23: z-score [14, 22]
inactive: nuclear beta-catenin stimulation ([4]; at 10 µM) 0.9% | insulin secretion stimulation [5] 2.6% | viability decrease [6] -21% | tube area decrease [7] 1% | GLP1 secretion stimulation [8] -0.7% | inhibition of viability [9] -1.5% | viability decrease (inhibition) [10] 15.3% | viability decrease (inhibition) [11] -15.6% | inhibition [12] -6.96% | red/green cell ratio (normalised) [13] 1.33 | fold change [18, 23] 1.01 and 1 and 0.826 | z-score [14, 21] 0.278 | remaining NAD [15] 10 nM | luciferase signal [16] 104 AU | log fold change Tl+ flux (F380Y) -0.0134 | log fold change Tl+ flux (F380Y/beta2Delta) 0.0447 | log fold change Tl+ flux [17] 0.000816

CO[C@@]1(NC(=O)Cc2cccs2)C(=O)N2C(C(=O)O)=C(COC(N)=O)CS[C@@H]21
-0.5%: nuclear beta-catenin stimulation ([4]; stimulation, at 2 µM)
10300 and 10400 and 12700: cell count [18, 26]
10400 and 9040 and 11300: cell count [18, 25]
1.09: normalised cell number [13, 20]
inactive: inhibition [1] 0.45% | fluorescence ratio [3] 1.01 | nuclear beta-catenin stimulation ([4]; at 10 µM) -1.4% | insulin secretion stimulation [5] 2.1% | viability decrease [6] -11.8% | tube area decrease [7] 26.2% | GLP1 secretion stimulation [8] -1.2% | inhibition of viability [9] 14.8% | viability decrease (inhibition) [10] 8.9% | viability decrease (inhibition) [11] -14.4% | inhibition [12] 8.52% | red/green cell ratio (normalised) [13] 1.1 | fold change [18, 23] 1.01 and 0.868 and 0.891 | z-score [14, 21] 0.626 | remaining NAD [15] 10 nM | luciferase signal [16] 108 AU | log fold change Tl+ flux (F380Y) 0.0585 | log fold change Tl+ flux (F380Y/beta2Delta) -0.00432 | log fold change Tl+ flux [17] -0.0176
8.44 and 1.64 and 2.66: fold change [18, 24]
active: inhibition [2] 27.7%
-0.518: z-score [14, 22]
0.99: normalised cell number [13, 19]

O=C1NC(=O)C(c2ccccc2)(c2ccccc2)N1
-1.75 and 0.128: z-score [14, 22]
inactive: inhibition [1] -2.27% | inhibition [2] -2% | fluorescence ratio [3] 1 | nuclear beta-catenin stimulation ([4]; at 10 µM) 0.1% | insulin secretion stimulation [5] -0.3% | viability decrease [6] 7% | tube area decrease [7] -8.6% | GLP1 secretion stimulation [8] 3.3% | inhibition of viability [9] 0.15% | viability decrease (inhibition) [10] 45.8% | viability decrease (inhibition) [11] -0.3% | inhibition [12] 6.59% | red/green cell ratio (normalised) [13] 0.93 | remaining NAD [15] 10 nM | luciferase signal [16] 68 AU | log fold change Tl+ flux (F380Y) 0.0665 | log fold change Tl+ flux (F380Y/beta2Delta) -0.01 | log fold change Tl+ flux [17] -0.0118
0.8%: nuclear beta-catenin stimulation ([4]; stimulation, at 2 µM)
1.07: normalised cell number [13, 19]
2.18 (active) and -0.393 (inactive): z-score [14, 21]
0.99: normalised cell number [13, 20]
